Measurements taken from PubChem BioAssay AID504692 (The Scripps Research Institute Molecular Screening Center, 2011).
The whole screen tested about 340,000 compounds, of which about 2,000 (0.59%) were called active. This excerpt belongs to a sample that is enriched for actives. Values without a mark were called inactive. No stated cut-off is given here; in the data, active means activation mostly above about 9.5% (no sharp cut-off); inactive means mostly below about 7.6%.

Biological target: 5-hydroxytryptamine receptor 5A (Homo sapiens) (UniProt P47898)
Sequence (P47898 whole entry, looked up): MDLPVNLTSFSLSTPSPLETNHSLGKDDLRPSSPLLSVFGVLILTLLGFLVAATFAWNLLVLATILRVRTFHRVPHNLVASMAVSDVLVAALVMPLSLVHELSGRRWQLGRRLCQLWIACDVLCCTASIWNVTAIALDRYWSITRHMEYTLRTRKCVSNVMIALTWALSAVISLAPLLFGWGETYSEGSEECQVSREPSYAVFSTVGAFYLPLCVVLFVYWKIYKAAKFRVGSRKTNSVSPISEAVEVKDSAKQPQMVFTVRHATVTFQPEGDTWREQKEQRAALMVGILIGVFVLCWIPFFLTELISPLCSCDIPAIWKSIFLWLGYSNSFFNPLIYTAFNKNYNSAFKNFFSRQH
Assay: activation of human 5-HT5A receptor – cell-based, luminescence, full-deck HTS, counter-screen for OPRM1-OPRD1 heterodimer agonist project, primary screen (AID 504692);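 further: 0% = cells with vehicle only and 100% = reference agonist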
Settings: HTR5A agonist assay, at 9.3 µM, hits give high values

| SMILES | activation |
| --- | --- |
| COCCCn1c(-c2cccs2)nc2nc3ccccc3nc21 | -0.51% |
| CCC1(C)NC(=O)N(CC(=O)N2CCN(c3cccc(Cl)c3)CC2)C1=O (centres undefined) | 0.94% |
| CCOc1ccc(CN(Cc2ccco2)C(c2cccs2)c2nnnn2C(C)(C)C)cc1 (centres undefined) | -2.19% |
| O=C(CNCc1ccco1)Nc1cc(S(=O)(=O)N2CCOCC2)ccc1N1CCCC1 | 16.7% (active) |
| COc1ccc(N(CC(=O)NC2CCCC2)C(=O)CS(=O)CC(=O)Nc2ccc3c(c2)OCO3)cc1 (centres undefined) | 1.5% |
| CCCCNC(=O)CSc1nc2n[nH]c(C)c2c(=N)n1-c1cccc(Cl)c1C | -2.98% |
| O=C(OCC(=O)N1CCCCCC1)c1cnc(Cl)c(Cl)c1 | -5.36% |
| CCOc1ccc(NC(=O)CSc2nncn2C)cc1 | 2.03% |
| CC(=O)N1CCN(S(=O)(=O)c2ccc(C)c([N+](=O)[O-])c2)C1C(C)C (centres undefined) | 0.82% |
| CC(NC(=S)NNS(=O)(=O)c1ccc(C(C)(C)C)cc1)c1ccccc1 (centres undefined) | -3.78% |
| Cc1cc(C)c(C)c(S(=O)(=O)Nc2cccnc2)c1C | 13.8% (active) |
| COC(=O)c1c(CCl)noc1C(=O)NC(C)C | 2.61% |
| Cc1ccc(NC(=S)NC(NC(=O)Cc2cccc3ccccc23)C(Cl)(Cl)Cl)cc1 (centres undefined) | 26.7% (active) |
| COc1ccc(-c2cc(=O)oc3cc(OCC(=O)N(C)C4CCS(=O)(=O)C4)ccc23)cc1 (centres undefined) | 3.71% |
| O=C(NC1(C(F)(F)F)N=C2SCCN2C1=O)c1ccco1 (centres undefined) | 3.99% |
| O=C(Nn1cnnc1)c1cc(Cl)ccc1Cl | -1.93% |
| O=C(Nc1nc(-c2ccco2)c(-c2ccco2)s1)c1ccco1 | 5.45% |
| O=C(COC(=O)CSc1nnc(-c2ccc(Cl)cc2)o1)Nc1cc(Cl)cc(Cl)c1 | 0.33% |
| COc1ccc(-c2ccc3c(c2)[C@@H]2C[C@H](N(C)S(=O)(=O)c4ccccc4)[C@H]([C@H](C)O)C(=O)N2CC3)cc1 | 2.65% |
| O=C(OC12CC3CC(CC(C3)C1)C2)c1ccc(NCc2cc(O)ccc2O)cc1 | 21.4% (active) |
| COc1cc(OC)c(-n2cc(-c3ccc(Cl)cc3)[nH]c2=O)cc1Cl | 5.5% |
| CCOC(=O)C1CSC(CC(=O)Nc2ccc(OCC)cc2)C(=O)N1 (centres undefined) | -5.17% |
| CC1C(C)N(C(=O)CCl)c2ccccc2N1C(=O)CCl (centres undefined) | 8.76% (active) |
| CCOC(=O)c1c(/N=C/c2cc(C)ccc2O)sc2c1CCC2 | 3.38% |
